The source made the active and inactive calls. No rule for the calls is given here.
The molecules below were run against Apoptosis regulator Bcl-2 (Homo sapiens) (UniProt P10415) (assay: inhibitors of Bim-Bcl-2 binding, confirmation, biochemical, dose response, multiplexed HTS hits (AID 2075)). Settings: bead-based flow cytometry, Bim peptide-Bcl-2 binding; series mostly up to 100 µM.
Apoptosis regulator Bcl-2 (Homo sapiens), sequence (P10415 whole entry, looked up): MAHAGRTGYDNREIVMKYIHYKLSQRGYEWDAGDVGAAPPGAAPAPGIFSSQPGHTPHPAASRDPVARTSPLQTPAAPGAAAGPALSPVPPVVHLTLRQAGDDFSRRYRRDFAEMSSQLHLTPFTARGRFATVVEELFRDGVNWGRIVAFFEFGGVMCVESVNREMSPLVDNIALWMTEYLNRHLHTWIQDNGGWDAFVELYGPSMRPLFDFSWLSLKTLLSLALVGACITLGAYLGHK
With `Cc1ccc(-c2cc(-c3ccc(F)cc3)c(C#N)c(N)n2)o1` the outcome was “inactive”.
In the case of `CNC1CCC(Br)CC(C(=O)/C=C/c2cccc(OC)c2OC)C1=O` (centres undefined), the outcome is reported as “inactive”.
With `CCN1C(=O)/C(=C\C=C2/C=CC=CN2CC)SC1=S` the outcome was “inactive”.
For `COc1ccc(N2C(=O)C(Cl)=C(NC3C(=O)N(c4ccccc4)N(C)C3C)C2=O)cc1` (centres undefined), the outcome was “inactive”.
In the case of `O=C1c2ccccc2C(=O)N1CN(C(=O)COc1ccc(Cl)cc1Cl)c1cccc(F)c1`, the outcome is reported as “inactive”.
For `COc1cc(N=C2SSNC2Cl)c(OC)cc1Cl` (centres undefined), the outcome was “inactive”.
With `COc1ccccc1-n1c(-c2ccccc2)c[nH]c1=S` the outcome was “inactive”.
With `O=C1C(Cl)=C(N2CCN(c3ccccc3[N+](=O)[O-])CC2)C(=O)c2ccccc21` the outcome was “inactive”.
In the case of `Cc1nnc(Sc2cc(NCCO)c([N+](=O)[O-])c3nonc23)s1`, the outcome is reported as “inactive”.
